Measured values as given in PubChem BioAssay AID1053205 (Broad Institute, 2014).
Potency and affinity values are given separately. Records with an inconclusive call do not appear. Active and inactive are the calls of the source.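 How the source made its calls: active means compounds lowering the FRET ratio whose fitted half-maximal concentration is at most twice their top tested dose; inconclusive means flat partial drop between 30 and 70 percent, or bad fit; inactive means the rest.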

Molecular target: Voltage-dependent L-type calcium channel subunit alpha-1D (Homo sapiens) (UniProt Q01668)
Experiment: disruptors of CaV1.3 IQ/ICDI domain association – cell-based, HEK293, YFP-IQ/CFP-ICDI FRET, cherry-picks, dose response (AID 1053205)
Conditions: HEK293 YFP-IQ/CFP-ICDI FRET ratio, 10 min; series mostly up to 35 µM

Chain of Voltage-dependent L-type calcium channel subunit alpha-1D (Homo sapiens) (Q01668 whole entry, looked up, the tested form may be a part): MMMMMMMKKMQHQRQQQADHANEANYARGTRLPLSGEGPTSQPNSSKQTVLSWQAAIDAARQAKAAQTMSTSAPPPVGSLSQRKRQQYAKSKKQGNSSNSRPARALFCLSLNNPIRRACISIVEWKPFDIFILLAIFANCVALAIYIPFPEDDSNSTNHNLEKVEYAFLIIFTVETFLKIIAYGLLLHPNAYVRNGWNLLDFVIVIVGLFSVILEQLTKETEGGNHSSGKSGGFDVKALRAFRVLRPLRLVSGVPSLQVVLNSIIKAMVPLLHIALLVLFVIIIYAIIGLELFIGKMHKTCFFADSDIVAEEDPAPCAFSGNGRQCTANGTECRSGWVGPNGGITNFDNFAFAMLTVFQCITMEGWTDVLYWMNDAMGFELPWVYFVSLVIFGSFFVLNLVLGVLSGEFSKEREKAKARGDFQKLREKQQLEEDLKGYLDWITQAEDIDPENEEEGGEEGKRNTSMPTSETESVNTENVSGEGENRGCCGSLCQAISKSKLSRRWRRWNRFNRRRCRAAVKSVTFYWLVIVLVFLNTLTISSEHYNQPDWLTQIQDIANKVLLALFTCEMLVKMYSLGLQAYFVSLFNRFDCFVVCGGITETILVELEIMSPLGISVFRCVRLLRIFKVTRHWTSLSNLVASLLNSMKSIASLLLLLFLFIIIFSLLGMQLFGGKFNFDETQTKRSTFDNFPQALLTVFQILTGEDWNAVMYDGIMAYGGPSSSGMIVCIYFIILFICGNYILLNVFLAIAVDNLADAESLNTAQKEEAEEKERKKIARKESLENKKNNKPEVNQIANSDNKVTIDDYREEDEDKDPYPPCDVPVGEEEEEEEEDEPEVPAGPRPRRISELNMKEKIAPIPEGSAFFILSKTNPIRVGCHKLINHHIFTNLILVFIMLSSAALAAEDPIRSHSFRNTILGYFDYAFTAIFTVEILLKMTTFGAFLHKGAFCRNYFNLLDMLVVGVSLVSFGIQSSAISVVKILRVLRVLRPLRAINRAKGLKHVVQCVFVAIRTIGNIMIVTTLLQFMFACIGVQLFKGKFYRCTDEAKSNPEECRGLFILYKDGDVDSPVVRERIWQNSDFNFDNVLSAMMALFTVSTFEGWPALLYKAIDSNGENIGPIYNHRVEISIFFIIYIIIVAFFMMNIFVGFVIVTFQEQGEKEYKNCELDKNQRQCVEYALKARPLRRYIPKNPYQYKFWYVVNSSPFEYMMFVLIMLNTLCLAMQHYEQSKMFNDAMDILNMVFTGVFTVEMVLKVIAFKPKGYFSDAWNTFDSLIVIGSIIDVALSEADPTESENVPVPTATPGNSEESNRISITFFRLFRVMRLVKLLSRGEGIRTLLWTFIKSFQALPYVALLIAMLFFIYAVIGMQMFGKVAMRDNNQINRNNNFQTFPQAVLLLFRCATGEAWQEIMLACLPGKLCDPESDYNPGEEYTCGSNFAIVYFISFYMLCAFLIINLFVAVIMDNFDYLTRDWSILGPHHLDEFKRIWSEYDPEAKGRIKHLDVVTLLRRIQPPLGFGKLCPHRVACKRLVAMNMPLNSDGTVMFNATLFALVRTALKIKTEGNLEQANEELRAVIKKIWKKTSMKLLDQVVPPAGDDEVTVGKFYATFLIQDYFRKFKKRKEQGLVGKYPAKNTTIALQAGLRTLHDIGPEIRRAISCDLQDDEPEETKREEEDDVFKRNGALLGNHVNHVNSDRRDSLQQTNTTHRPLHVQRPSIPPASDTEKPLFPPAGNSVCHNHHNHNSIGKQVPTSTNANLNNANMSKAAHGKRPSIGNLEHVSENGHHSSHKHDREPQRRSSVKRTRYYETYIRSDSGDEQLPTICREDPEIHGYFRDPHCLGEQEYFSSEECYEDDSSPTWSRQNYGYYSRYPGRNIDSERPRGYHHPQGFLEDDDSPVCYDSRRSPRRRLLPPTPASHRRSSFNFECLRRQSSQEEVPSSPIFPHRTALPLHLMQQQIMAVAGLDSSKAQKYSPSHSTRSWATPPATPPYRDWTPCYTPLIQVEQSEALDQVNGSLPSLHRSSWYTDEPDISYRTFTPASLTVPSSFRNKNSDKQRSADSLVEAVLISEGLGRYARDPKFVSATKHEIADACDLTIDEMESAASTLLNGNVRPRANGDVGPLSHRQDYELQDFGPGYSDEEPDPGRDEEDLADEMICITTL

outcome, inactive:
O=c1oc2c(CN3CCN(CCO)CC3)c(O)ccc2cc1-c1ccccn1
Cc1c(O)ccc2cc(S(=O)(=O)c3ccccc3)c(=O)oc12
O=C1CCc2cc(S(=O)(=O)NC(Cc3ccccc3)C(=O)NCCC3=CCCCC3)ccc2N1 (configuration not stated)
CC(=O)c1cc2c(ccc3ccccc32)oc1=O
Cn1cccc1/C=N/NC(=O)c1sc2cc(Cl)ccc2c1Cl
COc1cc(/C=C(\C#N)C(=O)NC(C)C)cc(Cl)c1O
O=C(NS(=O)(=O)c1ccc(Cl)s1)c1ccccc1
CCN(CC)CCN1C2=C(C(=O)CC(C)(C)C2)C(c2cccc(F)c2)C2=C1CC(C)(C)CC2=O
COc1ccc(NC(=O)C2CCC(CNS(=O)(=O)c3cccs3)CC2)cc1 (configuration not stated)
Cc1ccc2c(c1)-c1c(cnn1CC(=O)Nc1ccccc1N1CCN(C)CC1)CO2
Cc1c(C(=O)NCc2cccc([N+](=O)[O-])c2)sc(=O)n1Cc1cccc(F)c1
O=[N+]([O-])c1cccc(-c2n[nH]c(=S)n2-c2ccc(Br)cc2)c1
CCOC1=NN(c2ncc(C(F)(F)F)cc2Cl)C(=O)C1
C=CCN1C(=S)CC(c2ccccc2)=Nc2ccccc21
Cc1ccc2nc3c(cc(C(N)=S)c(=N)n3CCCOC(C)C)c(=O)n2c1
CSc1ccc(Cn2c(C)c(C(=O)NCc3cccc(Cl)c3)sc2=O)cc1
COc1cc(C2C3=C(CC(C)(C)CC3=O)N(C)C3=C2C(=O)CC(C)(C)C3)cc(Br)c1O
